A selection: hits, their analogues and other compounds. The true share with any hit is near 3.6%.
mHTT CaM bind: inhibitors of human mutant huntingtin-calmodulin interaction | AID 1671202 | inhibition, % at 15 µM | AlphaScreen His-mHTT/GST-CaM binding, luminescence | P42858 | hit rate 3.6% among 190,000
Pf apPOL block: Pf-apPOL DNA polymerase inhibition | Recombinant Pf-apPOL, molecular beacon fluorescence, 1.5 h | hit rate 0.25% among 210,000 | inhibition, % at 10 µM
Hits are given with their value; . = inactive; / = not tested or not shown; ! = not active in a repeat. No stated cut-off is given here; in the data, active means inhibition above about 50%; inactive means the rest.

SMILES	mHTT CaM bind	Pf apPOL block
CCCCCn1c(=N)c(S(=O)(=O)c2ccc(C)cc2)cc2c(=O)n3cccc(C)c3nc21	.	.
COc1cc(C=C2SC(=S)N(CC(=O)O)C2=O)ccc1O	.	.
Cc1ccc(-n2nc(C)c3sc(N4CCCN(C(=O)C5CCCC5)CC4)nc32)cc1	.	.
COc1ccc(Br)cc1[C@H]1[C@@H]2C=CCC[C@@]2(C)C(=O)N1Cc1ccccc1	89.8	.
CCN(CC)CC(O)Cn1c(C)c(C)c2ccccc21 (centres undefined)	.	.
COc1cc(C)nc2ccc(NC(=O)Nc3cccc(C(F)(F)F)c3)cc12	.	.
O=C(Nc1nnc2ccccn12)c1ccc(Cl)cc1	51.9	.
O=C1CCCC2=C1C(c1ccc(OCc3ccccc3F)c(Cl)c1)C1=C(CCCC1=O)N2	.	.
O=C1NCCCCC1Nc1ccc(N2C(=O)C3C4C=CC(C4)C3C2=O)cc1[N+](=O)[O-] (centres undefined)	.	.
CC(C)c1nnc(C2CCN(C(=O)c3cnc4ccccc4n3)CC2)o1	100.1	.
COc1ccc(CCNC(=O)CC2CCN(C(=O)C3CCCCC3)CC2)c(OC)c1	.	.
O=C(c1ccc2c(c1)OCO2)n1cccn1	.	66.5
COc1cc(O)c(C(CCN2CCN(c3ccccc3)CC2)c2ccc3c(c2)OCO3)c(OC)c1 (centres undefined)	82.2	.
O=C1C(=Cc2ccc3ccccc3n2)Oc2cc(O)ccc21	.	.
Cc1nn(C(=O)c2cccs2)c(C)c1Sc1ccc(Br)cc1	.	.
O=C(CSc1nc2ccccc2[nH]1)Nc1cc(Cl)ccc1Cl	.	.
CC(C)c1cc(C2CCCN2C(=O)c2cc(F)c(F)cc2Cl)no1 (centres undefined)	.	.
CCCn1c(C(=O)N2CCOCC2)cc2sc(C)cc21	.	.
CCCN1C(=O)/C(=C\c2nc3ccccc3c(=O)[nH]2)c2ccccc21	.	.
Cc1ccc(NC(=O)COc2ccc(C=O)cc2)cc1C	.	.
O=C(NCc1ccc(Cl)cc1)c1ccc(N2CCNC(c3ccccc3)C2)nc1 (centres undefined)	.	.
CCCn1c(=O)c(C(=O)NCc2ccccc2Cl)c(O)c2ccccc21	.	.
CCOc1ccc(CN2CCc3nc(Nc4ccc5c(c4)OCO5)ncc3C2)cc1	.	.
O=[N+]([O-])c1c(Cl)cc(O)c2c1C1C=CCC1C(c1ccc(Cl)cc1)N2 (centres undefined)	88.0	.
COc1ccc2oc(-c3csc(NC(=O)c4cc(C)on4)n3)cc2c1	.	.
SMILES	mHTT CaM bind	Pf apPOL block
Cc1ccccc1NC(=O)c1ccc(-c2cccc(F)c2)nc1	.	.
CC(C)c1ccc(S(=O)(=O)N2CCC(C(=O)NCc3cscn3)CC2)cc1	.	.
CC(C)C(=O)NC(c1ccc(Cl)cc1)c1ccc2cccnc2c1O (centres undefined)	95	.
COc1ccc(C(F)(F)F)cc1NC(=O)c1ccc(-n2ccnc2C)nn1	.	.
O=C(O)c1ccc(NCc2ccc3c(c2)OCO3)cc1	.	.
COc1ccc(Cl)cc1N(CC(=O)Nc1ccccc1C(=O)NC(C)C)S(C)(=O)=O	.	.
Cc1ccc2cccc(I)c2n1	/	.
O=C(NCc1ccccc1F)C1CCCN(C(=O)Cc2cccc3ccccc23)C1 (centres undefined)	.	.
CC12CC(NC(=O)N1CCc1ccccc1)c1ccccc1O2 (centres undefined)	.	.
COc1cccc(Nc2ccc3noc4c3c2C(=O)c2ccccc2-4)c1	58	.
COc1ccc(S(=O)(=O)N=C2C=C(Nc3ccccc3OC)C(=O)c3ccccc32)cc1	91	.
CCN1c2cc(C)ccc2-n2cccc2C12CCN(C(=O)c1ccc(F)cc1)CC2	85	.
COc1ccc(OC)c(C2CC(c3ccc(I)cc3)Nc3ncnn32)c1 (centres undefined)	.	.
NC(=NOC(=O)C=Cc1ccc(OC(F)(F)F)cc1)c1ccc(Cl)cc1	/	.
CS(=O)(=O)Nc1ccc(F)cc1F	.	/
CNC(=O)COc1ccc(Nc2nnc(-c3ccc(C)cc3)c3ccccc23)cc1	67!	.
O=C1CC(c2ccccc2)CC2=C1C(c1ccc(F)c(Br)c1)Nc1ccccc1N2 (centres undefined)	59.0	.
Cc1ccc(N=C2C(=O)N(CN3CCOCC3)c3ccccc32)cc1	.	.
COc1ccccc1NC(Nc1ccccc1OC)=C(/C=C(\Cl)[N+](=O)[O-])[N+](=O)[O-]	73	.
COc1ccc(-c2oncc2-c2ccc3c(c2)OCCO3)c(O)c1	.	.
COc1cc(/C=C2\Sc3ccccc3C2=O)cc(I)c1O	74	.
CCCOc1ccccc1/C=c1\sc2nc(=O)c(Cc3ccccc3)nn2c1=O	.	.
COc1ccc(CCNC(=O)c2cn(C)c(=O)c3ccccc23)cc1OC	.	.
COc1cc(OC)cc(-n2nc(C(=O)NC3CCCC(C)C3C)c3ccccc3c2=O)c1 (centres undefined)	.	.
CCC(C)NS(=O)(=O)c1ccc2c(c1)C(=O)c1cc(S(=O)(=O)NC(C)CC)ccc1-2 (centres undefined)	.	.
SMILES	mHTT CaM bind	Pf apPOL block
CCOc1cc(C2C3=C(CCCC3=O)NC3=C2C(=O)CCC3)ccc1OCc1cccc(F)c1	75.1	.
O=C(CC1CCCC1)Nc1cnc(N2CCCCC2)nc1	.	.
CN(C)c1n[nH]c(=O)[nH]c1=O	.	.
Cc1ccc(-c2csc(/C(C#N)=C/c3ccc(O)cc3)n2)cc1	.	.
Cc1cc(C(=O)N2CCC(COCc3ccccc3)CC2)no1	.	.
O=C(CSc1ccccc1)N1CCc2nc(-c3ccc(F)cc3)ncc2C1	.	.
O=C1CCCC2=C1C(c1ccccc1Cl)n1c(nc3ccccc31)N2 (centres undefined)	.	.
O=C(NCc1nc2ccccc2n1CCCCOc1ccccc1Cl)c1ccco1	75	.
COc1ccc(C=CC(=O)NC2CCCC(OC(=O)Nc3ccccc3)C2)cc1OC (centres undefined)	.	.
COc1ccc(NC(=O)CN2C(=O)C(c3ccccc3)=NC23CCC(C)CC3)cc1OC (centres undefined)	.	.
Cc1ccc(N2C(=O)CC(N3CCc4ccccc4C3)C2=O)cc1C (centres undefined)	.	.
O=C(Nc1ccc2c(c1)OCCO2)N1CCC2(CC1)Nc1cc(F)ccc1-n1cccc12	69	.
c1cc2c(cc1C13CC4CC(CC(C4)C1)C3)c1c3n2CCNC3CCC1 (centres undefined)	100	/
CCn1cnc2ccc(-c3noc(-c4ccccc4)n3)cc21	.	.
CCN(C(=O)c1ccc(SC)cc1OC)c1ccccc1	.	.
O=C(c1ccc(OCC2CCCN2C(=O)Cc2cccc(F)c2)cc1)N1CCOCC1 (centres undefined)	.	.
O=C(c1ccc(F)cc1)N1CCC(n2c(-c3ccco3)nc3cccnc32)C1 (centres undefined)	.	.
CCCNC(=O)c1sc2c(Cl)c(OC)ccc2c1Cl	100	.
Cc1sc2ccn(C)c(=O)c2c1C(=O)NCCN1CCc2ccccc2C1	.	.
CCCCC(=O)N1CCN(c2nc(C(C)C)c3c(c2C#N)CC(C)(C)OC3)CC1	.	.
CC(C)(C)C1CCc2onc(C(=O)Nc3ccc(F)cc3F)c2C1 (centres undefined)	.	.

Source: PubChem BioAssay
